# The full ranking holds about 81,000 sequences; the median of “one-hybrid fitness for binding NBS DNA” is about -0.1, and the highest 2% start at about 0.36. The entries come from a sample that favours the highest values as a whole.
# B1: Caulobacter ParB omega fusion; a variant is named by its letters at X, in order, B8GW30 (parent)
# chain: MESVVVGEPGMSEGRRGLGRGLSALLGEVDAAPAQAPGEQLGGSREAPIEILQRNPDQPRRTFREEDLEDLSNSIREKGVLQPILVRPSPDTAGEYQIVAGERAWRAAQRAGLKTVPIMVRELDDLAVLEIGIIENVQRADLNVLEEALSYKVLMEKFERTQENIAQTIGKSXSHVANXMRLLXLPDEVQSYLVSGELTAXHARAIAAAADPVALAKQIIEGGLSVRETEALARKAPNLSAGKSKGGRPPRVKDTDTQALESDLSSVLGLDVSIDHRGSTGTLTITYATLEQLDDLCNRLTRGI
# Variants of: B1
# Test: one-hybrid fitness for binding NBS DNA (the Noc-binding site; scaled: cognate 1, non-cognate 0); higher = stronger binding
# Details: with NBS DNA site
# Summary of the method: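 Values were rescaled so that cognate is 1 and non-cognate is 0. Each is a fitness, the log change in a variant's read ratio to wild type from Illumina reads of plasmids before and after selection, with three replicate libraries pooled and variants under 10 reads dropped. Selection of the Caulobacter ParB libraries, four specificity codons randomised, used E. coli USO with a HIS3 reporter, site 19 bp from the promoter, on M9-minus-histidine with 0.1 mM IPTG and 5 mM 3-AT for 48 hours at 37°C.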
row,Variant,one-hybrid fitness for binding NBS DNA
1,SWHQ,≤ 0.2
2,IRHW,≤ 0.2
3,EMAM,≤ 0.2
4,DYQG,≤ 0.2
5,TGTL,≤ 0.2
6,WNAL,≤ 0.2
7,RHAP,≤ 0.2
8,RLAP,≤ 0.2
9,RLAS,0.383
10,RHAS,0.433
11,RIAS,0.345
12,RAAS,0.368
13,RLAH,≤ 0.2
14,RAAD,≤ 0.2
15,RCAS,0.476
16,RHAN,≤ 0.2
17,RPAS,≤ 0.2
18,RAAH,≤ 0.2
19,TIIA,≤ 0.2
20,APSV,≤ 0.2
21,HMQC,≤ 0.2
22,LRDK,≤ 0.2
23,SENT,≤ 0.2
24,LQVS,≤ 0.2

row,Variant,one-hybrid fitness for binding NBS DNA
1,PPFG,≤ 0.2
2,RSHK,≤ 0.2
3,QQTN,≤ 0.2
4,QQTS,0.433
5,QQTF,≤ 0.2
6,QQTT,0.464
7,QQTC,≤ 0.2
8,QQTH,0.264
9,QQTD,≤ 0.2
10,QQTP,≤ 0.2
11,QQTR,0.648
12,WSIE,≤ 0.2
13,GCAR,≤ 0.2
14,RQSC,≤ 0.2
15,YATR,≤ 0.2
16,SEFT,≤ 0.2
17,STWN,≤ 0.2
18,SNPF,≤ 0.2
19,LHCS,≤ 0.2
20,CNGF,≤ 0.2
21,FEEV,≤ 0.2
22,LQET,≤ 0.2
23,RANH,≤ 0.2
24,RARN,≤ 0.2

row,Variant,one-hybrid fitness for binding NBS DNA
1,RANS,0.484
2,RAIS,≤ 0.2
3,RAYS,0.423
4,RARH,0.306
5,RARS,0.564
6,RADS,≤ 0.2
7,RAWS,0.262
8,DPHT,≤ 0.2
9,NPRM,≤ 0.2
10,HYCF,≤ 0.2
11,GLER,≤ 0.2
12,NTPI,≤ 0.2
13,RCQH,0.228
14,RRQP,≤ 0.2
15,RRQS,0.69
16,RCQG,≤ 0.2
17,RRQG,0.377
18,RRQD,≤ 0.2
19,RSQG,≤ 0.2
20,RRQN,0.322
21,RRQH,0.447
22,PGAA,≤ 0.2
23,NLQS,≤ 0.2
24,HATK,≤ 0.2

row,Variant,one-hybrid fitness for binding NBS DNA
1,WPRM,≤ 0.2
2,LVQN,≤ 0.2
3,DLGR,≤ 0.2
4,GFTS,≤ 0.2
5,QYVN,≤ 0.2
6,QYVR,0.381
7,NYKR,≤ 0.2
8,QYVP,≤ 0.2
9,EYKR,≤ 0.2
10,QYKR,0.99
11,KYYF,≤ 0.2
12,SYTG,≤ 0.2
13,PAEC,≤ 0.2
14,TFLC,≤ 0.2
15,RTRR,0.818
16,RCWR,0.405
17,RTGR,0.622
18,RPWR,≤ 0.2
19,RTER,0.262
20,RTGH,0.271
21,RTPR,0.208
22,RTRD,≤ 0.2
23,RTGP,≤ 0.2
24,RSWR,0.27

row,Variant,one-hybrid fitness for binding NBS DNA
1,RTIR,0.354
2,RTYR,0.522
3,WHGR,≤ 0.2
4,SVYC,≤ 0.2
5,DNYS,≤ 0.2
6,AQDG,≤ 0.2
7,RTDR,0.282
8,RTCD,≤ 0.2
9,RTSC,≤ 0.2
10,RTCR,0.53
11,RTCN,≤ 0.2
12,RTHM,≤ 0.2
13,RTSF,≤ 0.2
14,RTSR,0.576
15,RTNP,≤ 0.2
16,RTNR,0.744
17,RTHR,0.631
18,RTHG,≤ 0.2
19,MTRH,≤ 0.2
20,GPMF,≤ 0.2
21,VYNT,≤ 0.2
22,NQFD,≤ 0.2
23,GLEG,≤ 0.2
24,DQKV,≤ 0.2

row,Variant,one-hybrid fitness for binding NBS DNA
1,ATVV,≤ 0.2
2,THMM,≤ 0.2
3,RTWP,≤ 0.2
4,RTQR,0.575
5,RTQP,≤ 0.2
6,RTLH,≤ 0.2
7,RTLR,0.461
8,RTWD,≤ 0.2
9,RTWR,0.404
10,RTQN,≤ 0.2
11,RTLQ,≤ 0.2
12,QGED,≤ 0.2
13,DAQE,≤ 0.2
14,GQLV,≤ 0.2
15,RKFD,≤ 0.2
16,RKAT,0.643
17,RKAK,≤ 0.2
18,RKFH,0.212
19,RPFT,≤ 0.2
20,RCFT,0.423
21,RSFT,≤ 0.2
22,RKFT,0.437
23,RKAG,≤ 0.2
24,ALQE,≤ 0.2

row,Variant,one-hybrid fitness for binding NBS DNA
1,NTTI,≤ 0.2
2,VKDD,≤ 0.2
3,SFVF,≤ 0.2
4,WRVA,≤ 0.2
5,QKIH,≤ 0.2
6,QPIR,≤ 0.2
7,QRPR,0.543
8,QRPN,≤ 0.2
9,QKIR,0.37
10,QRID,≤ 0.2
11,QKPR,0.271
12,QRIR,0.686
13,QRIF,≤ 0.2
14,QCIR,0.476
15,QSIR,0.336
16,HKRE,≤ 0.2
17,TTVD,≤ 0.2
18,RYII,≤ 0.2
19,YVSR,≤ 0.2
20,VVAC,≤ 0.2
21,CQVS,≤ 0.2
22,GESL,≤ 0.2
23,PASE,≤ 0.2
24,TQWR,≤ 0.2

row,Variant,one-hybrid fitness for binding NBS DNA
1,YKER,≤ 0.2
2,SGPG,≤ 0.2
3,RKEN,≤ 0.2
4,RKES,0.434
5,RKEC,≤ 0.2
6,RKEP,≤ 0.2
7,RSET,≤ 0.2
8,RSER,≤ 0.2
9,RKED,≤ 0.2
10,RKET,0.528
11,RKER,0.475
12,TPNM,≤ 0.2
13,GAKV,≤ 0.2
14,PFSN,≤ 0.2
15,GRHM,≤ 0.2
16,ESQL,≤ 0.2
17,SDYT,≤ 0.2
18,TGQV,≤ 0.2
19,AFRG,≤ 0.2
20,AFCR,≤ 0.2
21,QMVS,0.282
22,QMKH,0.559
23,QMKP,0.277
24,QMKF,0.3

row,Variant,one-hybrid fitness for binding NBS DNA
1,QMKS,0.668
2,QMKE,0.215
3,QMQQ,≤ 0.2
4,QMKD,0.313
5,QMKQ,0.417
6,QMKI,0.322
7,QMKN,0.4
8,QMVQ,0.283
9,TPAD,≤ 0.2
10,RQKV,0.237
11,CAYF,≤ 0.2
12,LIRD,≤ 0.2
13,PIRV,≤ 0.2
14,QTRM,0.562
15,QCYM,≤ 0.2
16,QKYM,≤ 0.2
17,QHQM,≤ 0.2
18,QPRM,≤ 0.2
19,QTDM,≤ 0.2
20,QTYM,≤ 0.2
21,QCRM,0.505
22,QKDM,≤ 0.2
23,QHRM,0.379
24,QKRM,0.4

row,Variant,one-hybrid fitness for binding NBS DNA
1,QHDM,≤ 0.2
2,IVMP,≤ 0.2
3,STQT,≤ 0.2
4,NHEL,≤ 0.2
5,TDNM,≤ 0.2
6,IHYS,≤ 0.2
7,RIDA,≤ 0.2
8,LSVV,≤ 0.2
9,TPRN,≤ 0.2
10,NHPC,≤ 0.2
11,LYSC,≤ 0.2
12,GAPG,≤ 0.2
13,PSHR,≤ 0.2
14,RVAG,≤ 0.2
15,YGRN,≤ 0.2
16,AHAS,≤ 0.2
17,QRYM,0.353
18,QSYM,≤ 0.2
19,QMYM,≤ 0.2
20,QRWM,0.254
21,QSRM,0.402
22,QSDM,≤ 0.2
23,QMRM,0.45
24,QRRM,0.589

row,Variant,one-hybrid fitness for binding NBS DNA
1,QMDM,≤ 0.2
2,PHEA,≤ 0.2
3,DNPI,≤ 0.2
4,QRDT,0.671
5,DRHT,≤ 0.2
6,QRGT,0.822
7,QTET,0.439
8,QTEH,≤ 0.2
9,DRGT,≤ 0.2
10,NRGT,≤ 0.2
11,NRHT,≤ 0.2
12,QPET,≤ 0.2
13,QRHT,0.789
14,LHGL,≤ 0.2
15,SEHS,≤ 0.2
16,AWHA,≤ 0.2
17,AGPD,≤ 0.2
18,CCAY,≤ 0.2
19,GPLH,≤ 0.2
20,DGTS,≤ 0.2
21,QRET,0.603
22,DRNT,≤ 0.2
23,QRYT,0.744
24,QSET,0.253

row,Variant,one-hybrid fitness for binding NBS DNA
1,QWNT,≤ 0.2
2,QCET,0.352
3,QRNT,0.822
4,QRWT,0.707
5,QRWF,≤ 0.2
6,QRWG,≤ 0.2
7,DPRH,≤ 0.2
8,TCSP,≤ 0.2
9,EGGL,≤ 0.2
10,QSFQ,≤ 0.2
11,PGPS,≤ 0.2
12,LKHN,≤ 0.2
13,PPQT,≤ 0.2
14,VKFG,≤ 0.2
15,DVTN,≤ 0.2
16,TRRA,0.25
17,LSWG,≤ 0.2
18,KASG,≤ 0.2
19,PNWS,≤ 0.2
20,ISHA,≤ 0.2
21,TEKA,≤ 0.2
22,QACT,0.363
23,QKET,0.391
24,QRRE,0.346

row,Variant,one-hybrid fitness for binding NBS DNA
1,QRLM,0.322
2,DRCT,≤ 0.2
3,QRRT,0.863
4,QRLT,0.731
5,QKEH,≤ 0.2
6,QRCT,0.806
7,QKES,0.275
8,QILT,0.236
9,QFRT,0.309
10,TPVD,≤ 0.2
11,FWLS,≤ 0.2
12,STAF,≤ 0.2
13,DGKR,≤ 0.2
14,RSDQ,≤ 0.2
15,NRPR,≤ 0.2
16,VFEC,≤ 0.2
17,SCLN,≤ 0.2
18,QRST,0.772
19,QIQT,0.283
20,QFST,≤ 0.2
21,DRQT,≤ 0.2
22,QRQT,0.755
23,NRST,≤ 0.2

# Reference: a collection of fitness landscapes (doi:10.1016/j.celrep.2020.107928)
